High-throughput results deposited in PubChem BioAssay by National Center for Advancing Translational Sciences (NCATS).
HCMV inh: inhibitors of human cytomegalovirus. HFF cells, HCMV-luciferase reporter, 72 h; stronger effect = lower value. 410,000 tested, 4.5% active. activity change, negative = inhibition, % at 57.5 µM; in the data active = activity change below about -60%; inconclusive = no clear call, values can overlap the other calls; inactive = above about -39%
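Human foreskin fibroblasts infected with luciferase-reporter HCMV at MOI 1 PFU/cell, compounds at two doses. Luciferase measured 72 h post infection; normalized to buffer-only basal and Salinomycin (10uM) controls.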
FMDV inh: blocks foot and mouth disease virus; FMDV antiviral cell-based qHTS; Potency, µM (highest dose often 57.9 µM), without a hit: top-dose activity change, negative = inhibition, most hits filed as inhibitors; 410,000 tested, 1.2% active; calls by dose curve; tested in HEK293T cells; also: read-out not given here; potency is read from the fitted curve at half-maximal effect; nearly all actives have a fitted effect of over 45% in size
HCV inhibitor: blocks hepatitis C virus; Potency, µM (titrated, usually from 41.8 µM), without a hit: at the top dose activity change, negative = inhibition, actives largely listed as inhibitors; Huh7.5.1 HCVcc-Cre infection, luciferase reporter, 44 h; 340,000 tested, 3.4% active; active = well fitted inhibition curve with a large enough effect; inconclusive = small, poorly fitted or top-dose-only effect, or another doubt; inactive = no such curve, though single readings can be large or run the other way; also: potency is read from the fitted curve at half-maximal effect
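Seed cells (1,000/well) for 4 h; treat with compound and infect with HCVcc-Cre, moi about 0.5. Incubate 44 h, then detect luciferase activity.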
VACV Venus inh: inhibitors of vaccinia virus (Venus reporter); Vaccinia virus Venus reporter expression, fluorescence; Potency, µM (series often up to 36.5 µM), inactives show at the top dose activity change, negative = inhibition, most hits filed as inhibitors; 330,000 tested, 0.46% active; calls by dose curve; tested in A549 cells; also: potency is read from the fitted curve at half-maximal effect; nearly all actives have a fitted effect of over 30% in size
Vaccinia mCherry: inhibitors of vaccinia virus infection (mCherry reporter signal). Potency, µM (doses to about 36.5 µM), inactives show top-dose activity change, negative = inhibition, usual class: inhibitors. 310,000 tested, 0.63% active. Vaccinia virus mCherry reporter infection, fluorescence. AID 720579; calls by dose curve; tested in A549 cells; also: potency is read from the fitted curve at half-maximal effect; nearly all actives have a fitted effect of over 35% in size
* = called active by the depositor; i = inactive; ? = inconclusive; / = not tested or not shown; [ ] = dose if it differs, or a comment. Hits are enriched below; roughly 7.3% of the tested compounds scored in any of these assays. % is scaled to controls: 0 for no effect and ±100 for the full control effect.

SMILES | HCMV inh | FMDV inh | HCV inhibitor | VACV Venus inh | Vaccinia mCherry
Cn1c(SCC2CCCO2)nnc1C1CCN(Cc2ccccc2O)CC1 (stereo unspecified) | / | -16% | / | 0% | -7%
COc1ccc(/C=C/C(=O)C23CC4CC(CC(C4)C2)C3)cc1CN1CCOCC1 | -82* | ? | ? | -26% | -24%
CN(C)c1ccc(C(CNC(=O)c2c(F)cccc2Cl)N2CCOCC2)cc1 (stereo unspecified) | -3 | -2% | / | -6% | 1%
O=C(Nc1ccc2c(c1)OCO2)C1Cc2c(-c3ccccc3Oc3ccccc3)ccnc2O1 (stereo unspecified) | ? | ? | / | -20% | 12%
COc1ccc(OC)c(C2=Nn3c(nnc3C3CCCCC3)SC2)c1 | ? | 11% | 16µM* | -26% | ?
COc1ccc(C(=O)Nc2ccccc2Cc2ccccc2)c(OC)c1 | -71* | -4% | 10µM* | -30% | ?
CC(C)CCNC(=O)c1ccc2nc(CCc3ccccc3)oc2c1 | 19 | 2% | / | -19% | -8%
CC1=C(C(=O)Nc2cc(Cl)ccc2C)C2(CCCCC2)OC1=O | -17 | -15% | / | -4% | -9%
CC(C)C(NS(=O)(=O)c1ccc2c(c1)oc(=O)n2C)C(=O)NCCc1ccc(Cl)cc1 (stereo unspecified) | 2 | 1% | / | 9% | -8%
Oc1ccc(O)c2c1C1(Cl)C(Cl)=C(Cl)C2(Cl)C1(Cl)Cl | -64* | ? | ? | -18% | ?
CN(C)c1cc[n+](CC(=O)Nc2ccc(Cl)cc2)cc1 | -89* | -36% | -20% | / | /
Cc1cccc2cc(CN(CC3CCCO3)C(=O)C3CC3)c(N(C)C)nc12 (stereo unspecified) | / | -2% | / | 2% | -11%
COCCNC(=O)N1[C@H]2CC[C@@H]1C(C(=O)OC)=C(c1ccc(-c3ccccc3)c(F)c1)C2 | -40 | -13% | 3.2µM* | ? | ?
O=C1/C(=N\S(=O)(=O)c2cccs2)C([n+]2cccc(Cc3ccccc3)c2)=C([O-])c2ccccc21 | / | ? | -77% | -27% | ?
N=c1c(C(=O)NCC2CCCO2)cc2c(=O)n3ccccc3nc2n1Cc1ccc(Cl)cc1 (stereo unspecified) | -83* | -15% | ? | / | /
NC(=S)N/N=C1\CC(n2nnnc2-c2ccccc2)C2COC1O2 (stereo unspecified) | -68* | 11% | 15% | / | /
OC(COCC(F)(F)C(F)(F)C(F)(F)C(F)F)Cn1c2ccc(Cl)cc2c2cc(Cl)ccc21 (stereo unspecified) | / | ? | 3.2µM* | 11µM* | ?
O=C(NCCN1CCOCC1)c1cc(-c2ccc(Cl)cc2)on1 | -6 | 13% | -20% | / | /
COc1cccc(CNC(=O)c2c(OC)cc(=O)n3c2CCN(C(=O)C2CC=CCC2)CC3)c1 (stereo unspecified) | / | 2% | / | -10% | -16%
Cc1ccc(-c2noc(CCCC(=O)NC3CCCCC3)n2)cc1 | -77* | ? | ? | -20% | -25%
COc1ccc(NC(=O)CN2C(=O)NC3(CCCCCC3)C2=O)cc1Cl | 17 | -12% | 25µM* | -17% | 0%
CCOC(=O)c1c(C)[nH]c(C(=O)OCc2c(C)noc2C)c1C | -33 | ? | 11µM* | ? | /
Cc1cc(C)cc(N(C(=O)c2snc(C(N)=O)c2N)C(C(=O)NCC2CCCO2)c2cccs2)c1 (stereo unspecified) | -93* | -11% | 11µM* | -12% | -23%
Cc1nnc(SCC(=O)Nc2ccc(N(C)C)cc2)[nH]c1=O | -9 | -1% | / | -4% | 7%
COc1cc(=O)n2c(c1C(=O)N(C)Cc1nonc1C)CCN(Cc1cccc(Cl)c1)CC2 | / | -10% | / | 0% | -9%
SMILES | HCMV inh | FMDV inh | HCV inhibitor | VACV Venus inh | Vaccinia mCherry
CCOc1ccc(C(=O)NCC(=O)OCc2c(F)cccc2Cl)cc1 | -67* | 19% | 10% | -6% | -14%
O=C1c2ccccc2-c2cccnc21 | -104* | 6% | -3% | / | /
COc1ccc(OC)c(CNc2ccc([N+](=O)[O-])cc2C)c1 | -91* | ? | -21% | -4% | -18%
Cc1cccc(OCCCCn2nnc3sc4c(c3c2=O)CCC(C)C4)c1 (stereo unspecified) | 3 | ? | / | 9% | 4%
CC(C)(C)c1ccc(C(=O)Nc2ccc(NC(=O)c3ccco3)cc2)cc1 | -83* | / | ? | ? | -23%
CN(C)CCCNc1c2c(nc3cc(-c4cccc(F)c4)nn13)CCC2 | 169 | 7% | 4% | / | /
Cc1c(C(=O)NCC2COCCO2)cnn1-c1nccc(-c2cccs2)n1 (stereo unspecified) | / | 32% | / | -13% | -4%
